# The whole screen tested about 190,000 compounds, of which about 3,500 (1.8%) were called active. For the sample, actives were picked, then their nearest neighbours and some compounds at random. Unmarked numbers belong to inactive results.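 How the source made its calls: active means inhibition above a set limit, 3 SD over mean compound inhibition (cut at about 8.4% in these data); inactive means the rest.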
# Assay: inhibitors of the yeast RAM network, primary screen, dse1pr::URA3 reporter, 5-FOA selection (AID 868);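 further: 0% = DMSO-only wells with no growth and 100% = 10 µM 1-NA-PP1 full growth; inhibition rescues growth on 5-FOA so higher OD means more RAM inhibition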
# Conditions: S. cerevisiae dse1pr::URA3 reporter, 5-FOA growth OD615, 2 d; at 50 µM; active compounds read high
row,Compound,inhibition
1,COC(=O)N1C(c2ccccc2)C1c1ccccc1 (stereo not given),0.12%
2,O=C(Nc1cccc(OC(=O)N2CCCCC2)c1)N1CCOCC1,-1.26%
3,O=C(COC(=O)c1ccccc1)Nc1ccc(Cl)cc1C(=O)c1ccccc1,8.43% (active)
4,COc1ccc(NC(=O)N2CCC3(CC2)OCCO3)c(OC)c1,4.37%
5,CN1CCN(C(=S)SCC(=O)Nc2ccc(Cl)cc2C(=O)c2ccccc2)CC1,-0.25%
6,C=CCN(CC=C)C(=O)Nc1ccc(OCC)cc1,1.22%
7,CCOC(=O)C1SC2(C(F)(F)C(F)F)CC1(O)c1c(c(OC)c3occc3c1OC)O2 (stereo not given),9.36% (active)
8,CC(=O)Nc1ccccc1C(=O)OCC(=O)c1cccc2ccccc12,9.49% (active)
9,CC1=CC(=Cc2sc3ccccc3[n+]2C)C=C(C)O1,0.13%
10,OCC#CC[N+]1(CC#Cc2ccccc2)CCCC1,2.58%
11,O=C(Nc1cccc2ccccc12)N1CCC2(CC1)OCCO2,1.87%
12,CC(Cc1cccs1)NCc1ccc(Cl)cc1 (stereo not given),1.87%
13,CN(C)P(=S)(Nc1ccccc1)C(Cl)(Cl)Cl (stereo not given),1.76%
14,NC(=O)Cn1cc(C(=O)c2ccccc2F)c2ccccc21,4.57%
15,Cc1ccc(-c2nn(CCC#N)cc2C(=O)O)cc1C,-0.13%
16,O=C(NC(c1ccc(Cl)cc1)P(=O)(Oc1ccccc1)Oc1ccccc1)OCc1ccccc1 (stereo not given),11.3% (active)
17,Cc1ccnc(-n2c(C)cc(/C=C3\C(=O)NC(=S)N(C)C3=O)c2C)c1,1.13%
18,CC1CCCCN1Cc1cccnc1 (stereo not given),1.23%
19,Cc1ccc(-c2cc(C(=O)N3CCC4(CC3)OCCO4)no2)cc1,-1.75%
20,O=C(CCNS(=O)(=O)c1ccccc1)Nc1ccc(Cl)cc1C(=O)c1ccccc1,2.12%
